{
  "source": "the antibiotic and cytotoxicity screens of Wong et al. (2023)",
  "note": "The campaign covered roughly 39,000 compounds. About 3,300 (8.5%) were called active. What follows is part of a selection rich in actives, with near analogues and random picks from the rest.",
  "data": [
    {"test_system": "HepG2", "assay": "cytotoxicity call (relative viability < 0.9)", "conditions": "10 µM", "values": [
      {"smiles": "CO[C@H]1CN(C)C(=O)c2cc(NC(=O)Nc3ccccc3)ccc2OC[C@@H](C)N(C(=O)CN(C)C)C[C@H]1C", "cytotoxicity call": "inactive"},
      {"smiles": "Cc1ccc(S(=O)(=O)Nc2cccc3c2O[C@@H](CN(C)S(=O)(=O)c2ccccc2)[C@H](C)CN([C@H](C)CO)C3=O)cc1", "cytotoxicity call": "inactive"},
      {"smiles": "O=C(C[C@@H]1CC[C@@H](NC(=O)CN2CCOCC2)[C@H](CO)O1)NCCc1ccncc1", "cytotoxicity call": "inactive"},
      {"smiles": "C[C@H]1CN([C@@H](C)CO)S(=O)(=O)c2ccc(C#Cc3ccncc3)cc2O[C@@H]1CN(C)C(=O)Nc1ccc2c(c1)OCO2", "cytotoxicity call": "active"},
      {"smiles": "Cc1ccc(S(=O)(=O)Nc2cccc3c2O[C@@H](CN(C)Cc2ccc(Cl)c(Cl)c2)[C@@H](C)CN([C@H](C)CO)C3=O)cc1", "cytotoxicity call": "inactive"},
      {"smiles": "O=C(C[C@H]1C[C@H]2c3cc(NS(=O)(=O)c4ccc(F)cc4)ccc3O[C@H]2[C@@H](CO)O1)NCc1cccnc1", "cytotoxicity call": "inactive"},
      {"smiles": "COc1cc2c(=O)c(-c3ccc4c(c3)OCO4)coc2c2c1OC(C)(C)C=C2", "cytotoxicity call": "active"},
      {"smiles": "C[C@H]1CCCCO[C@@H](CN(C)C(=O)c2ccccc2)[C@@H](C)CN([C@@H](C)CO)C(=O)c2cc(NC(=O)C3CCCCC3)ccc2O1", "cytotoxicity call": "inactive"},
      {"smiles": "CC(=O)N[C@@H](Cc1cccc(F)c1)C(=O)O", "cytotoxicity call": "inactive"},
      {"smiles": "C[C@@H]1CN([C@@H](C)CO)C(=O)c2cc(NS(=O)(=O)c3ccc(F)cc3)ccc2O[C@@H]1CN(C)S(=O)(=O)c1cccs1", "cytotoxicity call": "inactive"},
      {"smiles": "O=c1nc(N2CCc3ccccc3C2)cn[nH]1", "cytotoxicity call": "inactive"},
      {"smiles": "C[C@H]1CN([C@@H](C)CO)C(=O)c2cc(NC(=O)c3ccncc3)ccc2O[C@H]1CN(C)S(=O)(=O)c1ccccc1", "cytotoxicity call": "inactive"},
      {"smiles": "C[C@@H](O)[C@@H](Nc1ncnc2ccccc12)C(=O)O", "cytotoxicity call": "inactive"},
      {"smiles": "C[C@H]1CCCCO[C@@H](CN(C)C(=O)Nc2ccccc2)[C@@H](C)CN([C@@H](C)CO)C(=O)c2cc(NC(=O)Nc3ccccc3)ccc2O1", "cytotoxicity call": "inactive"},
      {"smiles": "CC(C)(C)[S@](=O)N1Cc2cc(C(=O)NCCN3CCCCC3)nc(-c3cccc(-c4ccc(C#N)cc4)c3)c2[C@@H]1CCO", "cytotoxicity call": "inactive"},
      {"smiles": "Cc1cccc(N2C[C@@H](CN)OC2=O)c1", "cytotoxicity call": "inactive"},
      {"smiles": "COc1cccc(NC(=O)N[C@@H]2C=C[C@H](CC(=O)N3CCN(C)CC3)O[C@H]2CO)c1", "cytotoxicity call": "inactive"},
      {"smiles": "Cc1ccc(S(=O)(=O)N(C)C[C@@H]2Oc3ccc(NC(=O)Nc4ccc(C(F)(F)F)cc4)cc3C(=O)N([C@@H](C)CO)C[C@@H]2C)cc1", "cytotoxicity call": "inactive"},
      {"smiles": "C[C@H](CO)N1C[C@H](C)[C@H](CN(C)C(=O)c2ccccc2)Oc2cc(C#C[C@@H](C)O)ccc2S1(=O)=O", "cytotoxicity call": "inactive"},
      {"smiles": "COc1cccc(CN(C)C[C@H]2OCc3ccccc3-c3c(n(C)c4ccccc34)C(=O)N([C@@H](C)CO)C[C@H]2C)c1", "cytotoxicity call": "active"},
      {"smiles": "COc1ccc(CN(C)C[C@H]2Oc3ccc(NC(=O)Nc4ccc(C(F)(F)F)cc4)cc3CC(=O)N([C@H](C)CO)C[C@H]2C)cc1", "cytotoxicity call": "active"},
      {"smiles": "C[C@H](CO)N1C[C@H](C)[C@@H](CN(C)Cc2ccc(Cl)c(Cl)c2)OCCCC[C@H](C)Oc2ccc(N(C)C)cc2C1=O", "cytotoxicity call": "inactive"},
      {"smiles": "CO[C@H]1CN(C)C(=O)c2cc(NC(=O)C3CC3)ccc2OC[C@@H](C)N(C(=O)C2CCOCC2)C[C@H]1C", "cytotoxicity call": "inactive"},
      {"smiles": "O=C(C[C@H]1C[C@H]2c3cc(NC(=O)Nc4ccc(C(F)(F)F)cc4)ccc3O[C@H]2[C@H](CO)O1)NCc1cc(F)ccc1F", "cytotoxicity call": "inactive"},
      {"smiles": "O=C(NC1CC1)[C@@H]1c2ccccc2C(=O)N(Cc2cc(C(F)(F)F)cc(C(F)(F)F)c2)[C@H]1c1ccc(CO)cc1", "cytotoxicity call": "inactive"},
      {"smiles": "C[C@H]1CN([C@@H](C)CO)C(=O)c2cc(NC(=O)Nc3ccc(F)cc3)ccc2O[C@H]1CN(C)C(=O)Nc1cccc2ccccc12", "cytotoxicity call": "inactive"},
      {"smiles": "COc1ccc(NC(=O)N(C)C[C@@H]2OCCCC[C@@H](C)Oc3ccc(NC(=O)c4ccccc4)cc3C(=O)N([C@@H](C)CO)C[C@@H]2C)cc1", "cytotoxicity call": "inactive"},
      {"smiles": "C[C@@H]1CN([C@@H](C)CO)C(=O)c2cc(NC(=O)CCCCCC(=O)Nc3ccccc3N)ccc2O[C@@H](C)CCCCO[C@@H]1CN(C)S(=O)(=O)c1ccc(Cl)cc1", "cytotoxicity call": "inactive"},
      {"smiles": "C[C@@H]1CCCCO[C@@H](CN(C)Cc2ccccc2)[C@@H](C)CN([C@H](C)CO)C(=O)c2cc(NC(=O)Nc3ccc(C(F)(F)F)cc3)ccc2O1", "cytotoxicity call": "active"},
      {"smiles": "C[C@H]1CCCCO[C@@H](CN(C)C)[C@@H](C)CN([C@@H](C)CO)C(=O)c2cc(NC(=O)Nc3ccc(C(F)(F)F)cc3)ccc2O1", "cytotoxicity call": "active"}
    ]}
  ]
}
